Bioassay records from PubChem.
B2AR arrestin: recruits beta-arrestin to the human beta2-adrenergic receptor; P07550; Potency, µM (series often up to 46.1 µM), hits mostly activators; 330,000 compounds, 0.02% hits; beta-arrestin recruitment to beta2AR, cell-based reporter; active = well fitted activation curve with a large enough effect; also: nearly all actives have a fitted effect of over 65% in size
Target sequence (P07550 whole entry, looked up): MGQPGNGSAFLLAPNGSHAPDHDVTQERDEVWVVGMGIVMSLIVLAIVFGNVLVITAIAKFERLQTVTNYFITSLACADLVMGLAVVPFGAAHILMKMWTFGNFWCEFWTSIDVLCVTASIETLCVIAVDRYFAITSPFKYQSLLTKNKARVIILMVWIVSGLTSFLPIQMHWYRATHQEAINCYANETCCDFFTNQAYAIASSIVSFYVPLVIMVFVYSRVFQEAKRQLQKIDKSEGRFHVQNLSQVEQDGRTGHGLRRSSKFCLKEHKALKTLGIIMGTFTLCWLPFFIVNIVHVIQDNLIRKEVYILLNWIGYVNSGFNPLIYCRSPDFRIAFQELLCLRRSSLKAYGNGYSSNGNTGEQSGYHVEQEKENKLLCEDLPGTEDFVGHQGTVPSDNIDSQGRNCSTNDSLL
D2 PAM-1: D2 dopamine receptor (human) potentiation; 340,000 compounds, 0.34% hits; potentiation, % at 10 µM; HEK293 T-REx D2, calcium flux, EC20 dopamine potentiation; P14416;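 active = potentiation over 3 SD above the plate norm, cut at about 30% in these data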
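Calcium flux readout, no-wash dye, 1 read/s. Inducible HEK293 Trex D2 line, overnight 30 C. Compound alone 180 s (agonist flags), then EC20 dopamine, another 180 s to score potentiation.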
D2 ag-1: agonists of human D2 dopamine receptor; HEK293 T-REx D2 cells, calcium flux agonist mode; activation, % at 2 µM; 340,000 compounds, 0.53% hits;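 active = activation over 3 SD above normal in the single-dose calcium agonist read, cut at about 30% in these data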
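Calcium-flux readout, 1 cycle/sec over 180 s following compound pin transfer, in inducible HEK293 Trex D2 cells (force-coupled); dopamine controls included. Positive calcium responses during this window marked compounds as potential agonists.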
D2 antag: antagonists of human D2 dopamine receptor; inhibition, % at 10 µM; 340,000 compounds, 2% hits; HEK293 TREx D2 cells, calcium flux, dopamine EC80; P14416; AID 485344; in the data active = inhibition above about 30%; inactive = below that, where a call was filed
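Inhibition of EC80 dopamine-driven calcium flux, recorded kinetically, defines activity here; cells are a tetracycline-induced HEK293 T-REx line expressing force-coupled D2.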
D2 ag-2: agonists of human D2 dopamine receptor (beta-arrestin); activation, % (no concentration beside the values); DiscoveRx PathHunter D2 beta-arrestin, luminescence, 90 min; 100% = 57 uM dopamine signal; P14416; AID 624465; 360,000 compounds, 0.084% hits; in the data active = activation above about 40%
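DiscoveRx PathHunter D2 beta-arrestin cells (2,100/well) attached overnight, then compound-stimulated 90 min at 37 C in HBSS/10 mM HEPES/0.1% Tween-20 buffer; beta-galactosidase complementation read by luminescence after 1 h at ambient temperature. Dopamine 57 uM final (EC100) as control.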
D2 PAM-2: potentiates the human D2 dopamine receptor allosterically. P14416. 360,000 compounds, 0.23% hits. DiscoveRx D2 beta-arrestin cells, luminescence, 90 min; 100% = 57 uM dopamine signal. potentiation, % (concentration not given with the values); in the data active = potentiation above about 50%
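PathHunter beta-arrestin assay in DiscoveRx D2 cells. Compounds were added with an EC20 of dopamine (50 nM final) for 90 min at 37 deg C. Luminescence was read 1 h after detection reagent, with 57 uM dopamine as the EC100 control.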
Numbers stand for hits; . = inactive; / = no result shown. The list is not random: actives were taken first. Their share in the collection is about 2.4%.

SMILES	B2AR arrestin	D2 PAM-1	D2 ag-1	D2 antag	D2 ag-2	D2 PAM-2
O=c1c2ccccc2nc(/C=C/c2ccccc2F)n1-c1cccc(O)c1	/	.	/	/	/	/
CCOC(=O)c1cncn1C(C)c1ccccc1 (configuration not stated)	.	.	.	35	.	.
COC(=O)c1cncn1C(C)c1ccccc1 (configuration not stated)	.	.	.	.	.	.
COc1ccccc1N1CCN(Cc2cccc(Br)c2)CC1	.	.	.	76	.	.
O=C(NC1CCCCC1)N1Cc2cc(-c3cccc(F)c3)ccc2-n2nncc2C1	/	/	/	/	.	.
CC1=[N+]([O-])C2(N)CCc3nonc3C2(O)C1 (configuration not stated)	.	.	.	.	.	.
CCCCn1c(O)c(/C=N/N2CCOCC2)c(=O)[nH]c1=S	.	.	.	.	.	.
COc1ccc(CN2CC=C(c3ccc(F)cc3)CC2)cc1Br	.	.	.	63	.	.
CCOC1=C(N2CC2)C(=O)C(OCC)=C(N2CC2)C1=O	/	/	/	/	.	.
COc1ccc(-c2ccc3c(c2)CN(C(=O)NC2CCCCC2)Cc2cnnn2-3)cc1	/	/	/	/	.	.
CN1[C@@H]2CCC[C@H]1CC(=O)C2	/	/	/	/	.	.
CCCCCCn1c(O)c(C=Nc2ccccc2N2CCOCC2)c(=O)[nH]c1=S	.	.	.	37	.	.
C[C@]12CC[C@@H](O)C[C@@H]1CC[C@@H]1[C@@H]2CC[C@]2(C)C(=O)[C@H](O)C[C@@H]12	/	/	/	/	.	.
O=P(C(c1c[nH]c2ccccc12)N1CCOCC1)(N1CCOCC1)N1CCOCC1 (configuration not stated)	.	.	.	.	.	.
COc1ccccc1OCCCn1cc(C(=O)c2ccco2)c2ccccc21	.	.	.	.	.	.
CN1C(=O)C(=Cc2cn(CC(=O)N3CCCC3)c3ccccc23)C(=O)N(C)C1=O	.	31	.	30	.	.
COc1ccc(Cl)cc1C(=O)C1CCCN(Cc2cnc(C)s2)C1 (configuration not stated)	.	.	.	.	.	.
O=[N+]([O-])c1cccc(CN2CC=C(c3ccc(F)cc3)CC2)c1	.	.	.	73	.	.
COc1cccc(C)c1NC1=NCCO1	/	/	/	/	.	.
Clc1ccc(C(OCCN2CCCCC2)c2ccccc2)cc1 (configuration not stated)	.	.	.	43	.	.
CCCN1CCc2cccc3c2[C@H]1Cc1ccc(O)c(O)c1-3	/	/	/	/	121	136
Cc1cccc(-n2c(CC3C(=O)Nc4ccc(C)cc43)nc3ccccc3c2=O)c1 (configuration not stated)	/	.	.	/	/	/
Fc1ccc(NC(=S)N2Cc3ccccc3-n3nncc3C2)cc1	/	/	/	/	.	.
Cn1c(O)c(C=Nc2ccc(F)cc2)c(=O)[nH]c1=O	.	.	.	35	.	.
CC(C)N1CCN(Cc2cccc([N+](=O)[O-])c2)CC1	.	/	.	.	.	.
SMILES	B2AR arrestin	D2 PAM-1	D2 ag-1	D2 antag	D2 ag-2	D2 PAM-2
CCN(CC)c1ccc(CN2CC=C(c3ccc(F)cc3)CC2)cc1	.	.	.	41	.	.
CC1(C)CSC(=NCc2ccccc2)N1	.	.	73	56	.	.
COC(=O)C1=C(c2c(C)noc2C)C[C@@H]2CC[C@H]1N2C(=O)NCCO	.	.	.	.	.	.
O=C1NCN(c2ccccc2)C12CCN(C(c1ccnc3ccccc13)c1nnnn1C1CCCCC1)CC2 (configuration not stated)	/	/	/	/	.	.
COC(=O)C1=C(c2ccc3ccccc3c2)C[C@@H]2CC[C@H]1N2C(=O)N1CCCC1	.	.	.	.	.	.
c1cc2n(c1)-c1c(ccc3c1OCO3)CNC2c1ccc2c(c1)OCO2 (configuration not stated)	.	.	.	51	.	.
O=[N+]([O-])c1cccc(CN2CCN(Cc3ccc(Cl)cc3)CC2)c1	.	.	.	50	.	.
O=C(c1ccco1)N1Cc2ccccc2-n2nncc2C1	/	/	/	/	.	.
CN1/C(=C\C=C2C(=O)NC(=O)NC2=O)C(C)(C)c2ccccc21	.	/	50	.	.	.
Cc1ccc(-[n+]2c(Cc3nn(-c4ccccc4)c(C)[n+]3-c3ccc(C)cc3)nn(-c3ccccc3)c2C)cc1	/	/	/	/	.	.
COc1cccc(CNCCc2c[nH]c3ccccc23)c1OC	.	.	.	52	.	.
